# The supplement of paper PMC10515830
# Where a name gives a salt, the structure may show the parent alone.
# Tests used:
# Conditions in all cases: 10 µM; exposure time 6 h
# [1] = test system: Danio rerio larvae (5 dpf); assay: difference in excitability vs DMSO (percentage points); higher = more excitable than DMSO
# Procedure, shortened: (§1)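 Wild-type zebrafish larvae at 5 dpf were kept in 96-well plates and exposed for 6 h to 100 µL egg water holding library compound at a final concentration of 10 µM. From 3 h into exposure, the plates were held at 28.5 ℃ and photographed every 6 s through a 3-h programme of moving lines and 100 ms, 400Hz tones. Each behaviour was scored by Z-LaP Tracker, a DeepLabCut model, and averaged over 48 larvae per compound. Every value gives the compound mean minus the vehicle control mean, in percentage points.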
# [2] = test system: Danio rerio larvae (5 dpf); assay: difference in startle response vs DMSO (percentage points); higher = stronger startle than DMSO
# Procedure, shortened: as §1
# [3] = test system: Danio rerio larvae (5 dpf); assay: difference in activity during first hour vs DMSO (percentage points); higher = more activity than DMSO
# Procedure, shortened: as §1
# [4] = test system: Danio rerio larvae (5 dpf); assay: difference in habituation to acoustic stimuli vs DMSO (percentage points); higher = more habituation than DMSO
# Procedure, shortened: as §1
# [5] = test system: Danio rerio larvae (5 dpf); assay: difference in combined optomotor response to red, green and blue moving lines vs DMSO (percentage points); higher = stronger optomotor response than DMSO
# Procedure, shortened: as §1
Compound,difference in excitability [1],difference in startle response [2],difference in activity during first hour [3],difference in habituation to acoustic stimuli [4],difference [5]
C=CC[N+]1([C@H]2C[C@H]3[C@@H]4CC[C@H]5C[C@H](O)[C@@H](N6CCOCC6)C[C@]5(C)[C@H]4CC[C@]3(C)[C@H]2OC(C)=O)CCCC1 [Rocuronium (bromide)],14.3,-3.01,-1.74,4.51,-2.53
N#Cc1ccc2[nH]cc(CCCCN3CCN(c4ccc5oc(C(N)=O)cc5c4)CC3)c2c1 [Vilazodone (hydrochloride)],12.6,-3.13,-16.6,-3.2,-4.96
C[C@@H](O)[C@@H]1NC(=O)[C@H](CCCCN)NC(=O)[C@@H](Cc2c[nH]c3ccccc23)NC(=O)[C@H](Cc2ccccc2)NC(=O)[C@@H](NC(=O)[C@H](N)Cc2ccccc2)CSSC[C@@H](C(=O)N[C@H](CO)[C@@H](C)O)NC1=O [Octreotide (acetate)],11.3,-0.00387,-5.09,-0.654,0.73
O=C(O)COCCN1CCN(C(c2ccccc2)c2ccc(Cl)cc2)CC1 (stereo not given) [Cetirizine (hydrochloride)],-1.62,2.46,4.04,-2.99,6.72
CCCCCCCC(=O)N[C@H](CN1CCCC1)[C@H](O)c1ccc2c(c1)OCCO2 [Eliglustat (hemitartrate)],10.1,-3.5,7.49,7.96,7.51
CCCCc1oc2ccccc2c1C(=O)c1cc(I)c(OCCN(CC)CC)c(I)c1 [Amiodarone (hydrochloride)],8.93,-3.14,8.93,-15.9,-11.8
CCN(CCO)CCCC(C)Nc1ccnc2cc(Cl)ccc12 (stereo not given) [Hydroxychloroquine (sulfate)],10.2,0.589,-2.91,4.81,-3.68
S=P(N1CC1)(N1CC1)N1CC1,0.228,0.991,4.02,0.555,1.07
COC(=O)C1=C(C)NC(C)=C(C(=O)OCC(C)C)C1c1ccccc1[N+](=O)[O-] (stereo not given) [Nisoldipine],7.56,-9.87,0.119,-9.06,-16.9
CNC(=O)c1cnn(-c2nc(N)c3ncn([C@@H]4O[C@H](CO)[C@@H](O)[C@H]4O)c3n2)c1 [Regadenoson],-3.36,0.153,6.41,-0.999,3.31
CO[C@H]1/C=C/O[C@@]2(C)Oc3c(C)c(O)c4c(c3C2=O)C2=NC3(CCN(CC(C)C)CC3)NC2=C(NC(=O)/C(C)=C\C=C\[C@H](C)[C@H](O)[C@@H](C)[C@@H](O)[C@@H](C)[C@H](OC(C)=O)[C@@H]1C)C4=O [Rifabutin],10.6,-5.26,2.31,3.31,3.55
COc1cc2nc(N3CCN(C(=O)C4CCCO4)CC3)nc(N)c2cc1OC (stereo not given) [Terazosin (hydrochloride)],18.5,10.8,-10.2,1.1,13.9
CC(C(=O)O)c1cccc(Oc2ccccc2)c1 (stereo not given) [Fenoprofen (calcium salt hydrate)],5.22,0.479,-0.54,-2.86,-2.31
C/C(=C\c1csc(C)n1)[C@@H]1C[C@@H]2O[C@]2(C)CCC[C@H](C)[C@H](O)[C@@H](C)C(=O)C(C)(C)[C@@H](O)CC(=O)N1 [Ixabepilone],0.28,-3.45,16.6,5.42,-1.72
Cc1c(C(=O)Nc2ccc(N3C[C@@H](C)O[C@@H](C)C3)nc2)cccc1-c1ccc(OC(F)(F)F)cc1 [LDE225 (phosphate)],13,-4.4,-2.84,-4.9,3.16
C[C@H](CCC(=O)O)[C@H]1CC[C@H]2[C@@H]3CC[C@@H]4C[C@H](O)CC[C@]4(C)[C@H]3C[C@H](O)[C@]12C [Deoxycholic Acid],13.1,-0.179,23.8,3.17,0.759
COc1cc(C(=O)NS(=O)(=O)c2ccccc2C)ccc1Cc1cn(C)c2ccc(NC(=O)OC3CCCC3)cc12 [Zafirlukast],3.02,-0.95,17.6,4.84,-0.091
O=C(c1ccc(OCCN2CCCCC2)cc1)c1c(-c2ccc(O)cc2)sc2cc(O)ccc12 [Raloxifene (hydrochloride)],22,-0.808,-9.71,2.6,1.59
CC1=Nc2ccc(Cl)cc2S(=O)(=O)N1 [Diazoxide],-4.99,1.05,4.03,-3.84,5.23
CCCNCC(O)COc1ccccc1C(=O)CCc1ccccc1 (stereo not given) [Propafenone (hydrochloride)],14.4,-3.28,8.84,0.424,6.51
Cc1cc(C(C)(C)C)c(O)c(C)c1CC1=NCCN1 [Oxymetazoline (hydrochloride)],2.23,-0.966,-13.2,6.77,0.729
CC[C@H]1OC(=O)[C@H](C)[C@@H](O[C@H]2C[C@@](C)(OC)[C@@H](O)[C@H](C)O2)[C@H](C)[C@@H](O[C@@H]2O[C@H](C)C[C@H](N(C)C)[C@H]2O)[C@](C)(OC)C[C@@H](C)C(=O)[C@H](C)[C@@H](O)[C@]1(C)O [Clarithromycin],7.19,1.97,11.7,-1.55,6.95
Cc1cccc(Nc2ccccc2C(=O)O)c1C [Mefenamic Acid],6.54,-1.5,-5.95,-12.8,-15.5
